Among all 75,000 compounds or so, about 5,700 (7.6%) were called active. Where a call stands in place of a potency, no number is given. Inconclusive results (about 7%) are left out. The sample holds actives, similar compounds and a random draw of the others, so the mix is not that of the screen. A number with no mark means an inactive call. Calls come from the whole dose curve; as a rule, active = well fitted inhibition curve with a large enough effect; inconclusive = small, poorly fitted or top-dose-only effect; inactive = no such curve, though single readings can be large or run the other way.
The compounds below were run against 3-hydroxyacyl-CoA dehydrogenase type-2 (Homo sapiens) (UniProt Q99714) (assay: qHTS Assay for Inhibitors of HSD17B4, hydroxysteroid (17-beta) dehydrogenase 4). Conditions: recombinant HSD17B10, NADH fluorescence kinetic; series mostly up to 57.1 µM.
Method in brief: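 20 nM HADH2, pH 9.0 Tris/Tween; cpd preinc 15 min RT; start w/ 1 mM NAD+ + 90 uM b-hydroxybutyryl-CoA; kinetic fluor ex360/em450 q30s x 4 min; delta last-first.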
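Note: the protocol describes HADH2 (HSD17B10) and not the HSD17B4 of the title; nearly all actives have a fitted effect of over 70% in size.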
Potency is the fitted concentration of half-maximal effect.

Structure (SMILES)	Potency	activity change, negative = inhibition
O=C(Nc1ccccc1)N[C@H]1C[C@H](C(=O)O)Nc2cc(Cl)cc(Cl)c21	inactive	–
O=C(Nc1ccc(-c2nnc(-c3ccccc3)o2)cc1)C1CCCO1 (stereo unspecified)	20 µM (active)	–
COC(=O)[C@@H]1C[C@@]2(O)[C@H](O)[C@H](O)[C@H](O)C[C@H]2N1Cc1ccc(C(C)(C)C)cc1	inactive	–
CNc1nc(-c2ccccc2OC)nc2ccccc12	inactive	–
COC(=O)c1ccc2c(c1)S(=O)(=O)NC(=NCCCN1CCOCC1)S2	inactive	–
Fc1cccc(/C=N\N=C/c2cccc(F)c2)c1	inactive	–
C=C(C)C1CC=C(C)C(O)C1 (stereo unspecified)	inactive	–
O=C(C1CCN(CC2CCCCC2)CC1)N1CCCC1	inactive	–
Cc1sc2c(c1C)c(=O)n(-c1ccccc1)c1nncn21	inactive	–
CCOC(=O)c1cc2occc2n1CC(=O)NC1CCC(C)CC1 (stereo unspecified)	inactive	–
CC1CCCC(C)N1CCCNC(=O)c1cc2c(=O)n(C)c3ccccc3c2n1C (stereo unspecified)	31.6 µM (active)	–
COc1ccc(C2C(C(=O)Nc3ccccc3OC)=C(C)Nc3nnnn32)c(OC)c1 (stereo unspecified)	inactive	–
COc1ccc(S(=O)(=O)N2CCC(C(=O)N3CCOCC3)CC2)cc1OC	inactive	–
CSCC[C@H](NC(=O)NCCc1ccc(F)cc1)C(=O)O	inactive	–
CC(NC(=O)CN1CCN(Cc2ccc(Cl)cc2)C1=O)c1ccc2c(c1)OCCO2 (stereo unspecified)	inactive	–
Nc1nc2nc(Cl)[nH]c2c(=O)[nH]1	inactive	–
CCC(=O)Nc1ccc2c(c1)nc(CCN1CCN(C)CC1)n2C	inactive	–
O=c1[nH]nc(Cc2ccccn2)c2ccccc12	inactive	–
CCOC(=O)CC1=CC(=O)Nc2ccccc2N1	inactive	–
CCOc1ccc(N=C2SC(C(=O)O)CC(=O)N2C)cc1 (stereo unspecified)	inactive	–
COc1cccc(-c2nc(S(=O)(=O)c3ccccc3)c(N3CCOCC3)o2)c1	inactive	–
O=C(NCc1ccccn1)c1cc2ccccc2oc1=O	31.6 µM (active)	–
COc1ccc(N(CC(=O)NC2CCCCCCC2)S(=O)(=O)c2c(C)nn(C)c2C)cc1	inactive	–
O=C(Nc1c(C(=O)N2CCCCC2)cnn1-c1ccccc1)c1ccco1	inactive	–
Oc1cc(O)c2c(c1)OC(c1ccc(O)c(O)c1)C(O)C2 (stereo unspecified)	inactive	–
CCn1c(COc2cccc(OC)c2)nnc1SCC(=O)N1CCOCC1	inactive	–

Structure (SMILES)	Potency	activity change, negative = inhibition
C=CCn1c(COc2cccc3cccnc23)nnc1SCC(=O)OC	31.6 µM (active)	–
O=c1c(CCc2ccccc2)nc2cncnc2n1C1CC1	inactive	–
O=C(Nc1ccc2c(c1)OCCO2)C1CCCN(c2ncccn2)C1 (stereo unspecified)	inactive	–
NC[C@@H]1O[C@H](O[C@@H]2[C@H](O[C@@H]3O[C@H](CO)[C@@H](COC[C@H]4O[C@@H](CN)[C@@H](O)[C@@H](O)[C@@H]4N)[C@@H]3O)[C@@H](O)[C@@H](N)C[C@H]2N)[C@@H](N)[C@H](O)[C@@H]1O	inactive	–
O=C(CCS(=O)(=O)Cc1ccccc1F)NCCCN1CCCCC1	inactive	–
COCCn1c(=O)c(-c2cc(F)cc(F)c2)nc2cnc(N3CCNCC3)nc21	25.1 µM (active)	–
CN1C(=O)c2ccc(NC(=O)c3c(F)c(F)c(F)c(F)c3F)cc2C1=O	12.6 µM (active)	–
Cn1c2c(c(=O)n(C)c1=O)C1c3ccccc3OCC1C(C)(C)O2 (stereo unspecified)	inactive	–
COC(=O)c1ccc(S(=O)(=O)c2ccc(C(=O)OC)s2)s1	inactive	–
CN1CCc2nc(-c3ccccc3)c(-c3ccccc3)cc2C1	–	2.91% [at 11.4 µM]
Oc1ccccc1CNCc1ccccc1O	–	-0.327% [at 11.4 µM]
CC(C)CO/N=C1/C[C@@H](O)[C@@H](O)[C@@H]2[C@@H]3C(=O)N(C[C@@H]4CCCO4)C(=O)[C@H]3CC[C@@H]12	–	9.42% [at 11.4 µM]
CC(C)(O/N=C(\C(=O)N[C@@H]1C(=O)N2C(C(=O)[O-])=C(C[n+]3ccccc3)CS[C@@H]12)c1csc(N)n1)C(=O)O	–	-25.6% [at 25.6 µM]
CC1C(O)CC2C(C(=O)O)=CO[C@@H](O[C@H]3OC(CO)C(O)C(O)C3O)C21 (stereo partly specified)	inactive	–
Cc1ccc2cc3cc(C(=O)N4CCCCCC4)oc3nc2c1	25.1 µM (active)	–
O=C1Nc2ccccc2C12Nc1ccccc1S2 (stereo unspecified)	inactive	–
COCCn1c(=O)c(-c2cccs2)nc2cnc(N3CCN(C)CC3)nc21	20 µM (active)	–
CCOC(=O)N1CCC(NC(=O)c2ccc3nc(N4CCOCC4)sc3c2)CC1	inactive	–
CCCC(NS(=O)(=O)c1ccc(OC)cc1)C(=O)O (stereo unspecified)	inactive	–
Cc1occc1C(=O)Nc1cccc(Cn2cccn2)c1	inactive	–
Cc1ccc(S(=O)(=O)NC(=O)NN2C[C@H]3CCC[C@@H]3C2)cc1	–	0.302% [at 25.6 µM]
CCC(=NC1CC(C)(C)NC(C)(C)C1)C1=C(O)CC(C)(C)CC1=O	inactive	–
Cc1c(C(=O)CN2CCOCC2)[nH]c2ccccc12	inactive	–
O=C(Cn1cc2c(n1)CCCCC2)NCCN1CCOCC1	inactive	–
COc1ccc(-c2nc(CS(=O)CC(=O)NCc3cccnc3)c(C)o2)cc1OC (stereo unspecified)	25.1 µM (active)	–
